Bioassay records as filed in PubChem BioAssay.
Dicer inh = inhibitors of Dicer pre-microRNA processing, primary screen, biochemical, cat-ELCCA, chemiluminescence. Endoribonuclease Dicer (Homo sapiens), Q9UPY3. cat-ELCCA pre-miR-21 Dicer processing; hits give high values. z-score at 25 µM. 6% of 47,000 active; in the data active = z-score above about 3, passing the limit was not always enough;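 note: plate controls were vehicle for no effect and no enzyme for full effect; higher signal means more uncleaved substrate so more Dicer inhibition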
* = called active by the depositor. The sample as a whole holds a higher share of hits than the screen did.

SMILES	Dicer inh
CN(C)S(=O)(=O)N(CC(=O)NCCSC1CCCCC1)c1ccccc1	1.1
COc1nc(-c2ccc(C)cc2)ccc1-c1noc(-c2cccnc2)n1	3.5*
Cc1occ(-c2cc(F)ccc2Cl)c1C(=O)NC1Cc2ccccc2C1	-0.51
C/C(=N\NC(=O)N/N=C(\C)c1ccc([N+](=O)[O-])cc1)c1ccc([N+](=O)[O-])cc1	-1.2
CC1=C(C(=O)OCCc2ccccc2)C(c2ccccn2)C2=C(CCCC2=O)N1 (stereo not drawn)	1.4
O=C1C2ON(c3ccccc3)C(c3ccccc3O)C2C(=O)N1c1ccc(Br)cc1 (stereo not drawn)	3.4*
C=CCN1C(=O)C2(/C(=C(/O)c3ccc(Cl)cc3)C(=O)C(=O)N2CC2CCCO2)c2ccccc21 (stereo not drawn)	0.42
CC12CN3CC(C)(CN(C1)C3c1ccc(O)c(O)c1)C2=O (stereo not drawn)	-0.39
CSc1nnc(-c2ccc(Br)s2)n1C	-1.5
Clc1ccc(CSC2=NCCCN2)cc1	-0.88
O=C(OCc1ccccc1)c1cnc(Sc2ccc(Cl)cc2)nc1C(F)(F)F	-3.2
CC(C)(C)NC1CC(=O)N(c2ccccc2)C1=O (stereo not drawn)	-2.2
COC(OC)c1cc(=O)[nH]c(SC)n1	-1.1
O=C(Nc1nccs1)C(=O)c1c(-c2ccccc2)cc2ccccn12	0.51
C/C(=N\OC(=O)c1cccs1)c1cc(C(C)(C)C)cc2c1CCC2(C)C	-1.1
CC(C)(C)C1CCc2nc(N)c3c(=O)oc4ccccc4c3c2C1 (stereo not drawn)	5*
CCCCCCC(=O)Oc1ccc(N2C(=O)CCC2=O)cc1	1.4
O=S(=O)(Nc1ccc(Oc2ccc(NS(=O)(=O)c3cccs3)cc2)cc1)c1cccs1	3.6*
Cc1cc(C)n2ncc(-c3ccc(Cl)cc3)c2n1	3.9*
COc1ccc(C(CC(=O)c2ccccc2)Sc2ccccc2C)cc1 (stereo not drawn)	-0.37
O=C(NCc1ccc(F)cc1)c1nn2c(c1Cl)NC(c1ccco1)CC2C(F)(F)F (stereo not drawn)	5.1*
Cc1cc(C)c2c(N)c(C(=O)c3ccc(-c4ccccc4)cc3)sc2n1	-1.3
CCCN(CCC)S(=O)(=O)c1ccc(C(=O)Nc2ccc(C(=O)c3ccc4c(c3)CCC4)cc2)cc1	-1.9
CS(=O)(=NS(=O)(=O)c1ccc(Cl)s1)c1ccccc1 (stereo not drawn)	-1.1
O=C(CSc1nnc2ccccn12)Nc1cccc(-c2nc3ccccc3s2)c1	-1.3
SMILES	Dicer inh
CCOC(=O)c1cc(CC)sc1NC(=O)c1cccs1	0.5
N/C(Cn1ccc(C(F)(F)F)n1)=N\OC(=O)Nc1ccc(SC(F)(F)F)cc1	0.91
CC(C)n1c(SCc2ccccc2F)nc2c1c(=O)n(C)c(=O)n2C	-0.32
CCOC(=O)N1CCC(N2CCCC(C(=O)N3CCCC3)C2)CC1 (stereo not drawn)	0.17
Oc1ccccc1CNc1nc2ccccc2n1CCN1CCOCC1	4.1*
OC1CCN(c2nccc(C(F)(F)F)n2)CC1	-0.79
COc1ccc(S(=O)(=O)N(C)CCO)cc1-c1nnc2c3ccccc3c(C)nn12	0.82
CCOc1ccccc1NC(=O)Nc1ccc(OC)nc1	3.8*
CCOc1ccc(C(c2c[nH]c3ccccc23)c2c[nH]c3ccccc23)cc1	3.4*
Nc1cccc(-c2nc3cc(Cl)ccc3o2)c1	4.5*
Cc1ccc(C2OC3(C(=O)c4ccccc4C3=O)C3C(=O)N(c4ccccc4Cl)C(=O)C23)cc1 (stereo not drawn)	1.5
Cc1ccc(-c2csc(N=C(N)N)n2)c(C)c1	0.5
Oc1ccc(Cl)cc1C(c1c[nH]c2ccccc12)c1c[nH]c2ccccc12	4.3*
CCCCCCCC1CC/C(=C\c2ccc(SC)cc2)C1=O (stereo not drawn)	-1.4
CC1(C)CC(=O)C(C(C2=C(O)CC(C)(C)CC2=O)c2ccc(O)cc2O)C(=O)C1 (stereo not drawn)	1.4
CC1=N/C(=C\c2ccc3ccccc3c2)C(=O)O1	-0.93
CC(C)CNC(=O)Cn1nc(C(F)(F)F)c2c1CCCC2	1.1
CCOC(=O)C1CCN(c2cc(=O)n(C)c(=O)n2C)CC1	-0.21
O=C(CSc1nc2ccccc2nc1N1CCOCC1)N1CCN(c2cccc(Cl)c2)CC1	3.5*
O=C(O)c1cc2c(ccc3ccccc32)o1	1
CN(C)c1ccc(/C=N/NC(N)=S)c(O)c1	-1.1
COc1ccc(-c2cc(SC)n[nH]2)cc1	0.8
O=C1C2CCCCC2C(=O)N1c1ccc(Cl)cc1O (stereo not drawn)	-0.84
